Source: PubChem BioAssay (NCATS)
Several values for one entry are separate records, joined by “and”; a condition that tells them apart may be missing. Identical values can stand only once. Inconclusive results are not listed. Activity calls are given as the source filed them. Unless noted, the call rests on the fitted dose curve; in most records, active means well fitted curve in the direction sought with a large enough effect; inconclusive means small, poorly fitted or top-dose-only effect, or another doubt; inactive means no such curve, though single readings can be large; an effect the other way counts as inactive or inconclusive.

Columns and labels:
[1] = biological target: Phospholipid hydroperoxide glutathione peroxidase GPX4 (Homo sapiens) (UniProt P36969); experiment: Primary qHTS Assay for Inhibitors of Recombinant Selenoprotein Glutathione Peroxidase 4 (GPX4) (AID 1845192); further: nearly all actives have a fitted effect of over 65% in size; further: potency means the concentration at half of the fitted maximal effect
Phospholipid hydroperoxide glutathione peroxidase GPX4 (Homo sapiens), sequence (P36969 whole entry, looked up): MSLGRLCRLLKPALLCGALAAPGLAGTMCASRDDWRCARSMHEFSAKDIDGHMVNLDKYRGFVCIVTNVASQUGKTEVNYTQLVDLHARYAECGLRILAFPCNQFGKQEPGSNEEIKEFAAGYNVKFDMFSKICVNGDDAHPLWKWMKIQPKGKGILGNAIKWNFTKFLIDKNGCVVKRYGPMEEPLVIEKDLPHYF
Outline: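 Steps: GPX4 plus compound, 30 min RT; add GR/GSH/NADPH master mix; start with cumene hydroperoxide; read 340/450 nm fluorescence at 0 and 15 min. Finals were 200 nM GPX4, 1 mM GSH, 0.5 mM CHP, 0.5 mM NADPH, 100 nM GR.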

[2] = biological target: Glutathione peroxidase 1 (Homo sapiens) (UniProt P07203); experiment: Primary qHTS Assay for Inhibitors of Recombinant Selenoprotein Glutathione Peroxidase 1 (GPX1) (AID 1845191); further: nearly all actives have a fitted effect of over 65% in size; further: potency means the concentration at half of the fitted maximal effect
Glutathione peroxidase 1 (Homo sapiens), sequence (P07203 whole entry, looked up): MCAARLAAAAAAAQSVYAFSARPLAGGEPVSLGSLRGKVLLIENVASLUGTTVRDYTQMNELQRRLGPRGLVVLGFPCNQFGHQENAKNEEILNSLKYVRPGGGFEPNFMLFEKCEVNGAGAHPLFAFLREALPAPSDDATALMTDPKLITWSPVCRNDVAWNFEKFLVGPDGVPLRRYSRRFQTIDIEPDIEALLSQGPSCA
Outline: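 GR-coupled readout: NADPH consumption tracked by fluorescence, ex 340/em 450 nm, at t=0 and after 15 min at RT. Final mix 10 nM GPX1, 1 mM GSH, 0.5 mM CHP, 0.5 mM NADPH, 100 nM GR, 0.01% BSA, following 30 min enzyme–compound preincubation.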

[3] = Cell Viability - N2a (AID 540); settings: N2a mouse neuroblastoma cell viability; activity change, negative = cytotoxicity: at 92.2 µM (top of the series);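 further: plate controls were DMSO alone for no effect and tamoxifen control for full effect; nearly all actives have a fitted effect of over 45% in size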
Outline: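 In this qHTS cytotoxicity screen, ATP-dependent luciferase luminescence reports viable N2a cells after a 40 hr compound exposure in complete culture medium. Potencies are AC50 values from standard Hill equation fits.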

[4] = Cell Viability - SH-SY5Y (AID 544);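 further: 0% = DMSO alone and -100% = 100 µM tamoxifen; nearly all actives have a fitted effect of over 55% in size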
Outline: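 Quantitative HTS in SH-SY5Y neuroblastoma cells, 40 hr treatment at 37 °C, ATP content by luciferase luminescence; AC50 from Hill fits.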

[5] = Cell Viability - Renal Proximal Tubule (AID 545); settings: renal proximal tubule cells viability, primary cells of rat origin; at 91.7 µM (top of the series);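 further: 0% = DMSO only and -100% = 100 µM tamoxifen; nearly all actives have a fitted effect of over 40% in size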
Outline: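 Rat renal proximal tubule primary cells, 1000/well, exposed to compounds for 40 hr at 37 °C in complete medium; cellular ATP read by CellTiter-Glo luminescence. AC50 from concentration-response fitted with standard Hill equation.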

[6] = Cell Viability - Mesenchymal (AID 546); settings: mesenchymal cells viability, qHTS; activity change, negative = cytotoxicity: at 91.7 µM (top of the series);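 further: cells exposed to compound for 40 hours before reading; 0% = DMSO only and -100% = 100 µM tamoxifen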
Outline: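 Human renal mesenchymal cells (glomerulus-derived), 1000 cells/well, 5 hr 37 °C pre-incubation; compound 40 hr, 37 °C; CellTiter-Glo, 20 min RT; luminescence; AC50 via Hill equation.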

[7] = Cellular Toxicity (caspase-3) HepG2 (AID 654);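 further: cells exposed to compound for 16 hours before reading; 0% = DMSO alone and 100% = caspase signal from 100 µM tamoxifen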
Outline: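 Concentration-response AC50 values reflect caspase-3/7 induction in HepG2 cells after 16 hours of compound exposure, quantified by luminescence from liberated aminoluciferin and referenced to 100 uM tamoxifen as full stimulation.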

[8] = Cellular Toxicity (caspase-3) HUV-EC-C (AID 656);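 further: 0% = DMSO basal and 100% = 100 µM tamoxifen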
Outline: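 HUV-EC-C cells (1000/well) in complete medium, compound-treated 16 h at 37 °C; caspase-3/7 activity read by Caspase-Glo 3/7 luminescence. Normalized to DMSO (basal) and 100 uM tamoxifen (100%); AC50 from Hill-equation concentration-response fits.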

[9] = Cellular Toxicity (caspase-3) BJ (AID 658);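 further: 0% = DMSO basal and 100% = 10 µM staurosporine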
Outline: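 qHTS, BJ fibroblasts, 1000 cells/well; 5 hr preincubation, 16 hr compound, 37 °C; Caspase-Glo 3/7 reagent, 1 hr RT; luminescence. DMSO = 0%, 10 uM staurosporine = 100%. Hill-equation AC50.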

[10] = Cellular Toxicity (caspase-3) MRC-5 (AID 659);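 further: 0% = DMSO basal and 100% = 10 µM staurosporine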
Outline: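 MRC-5 fibroblasts, 1500/well; 16 h cpd, 37 °C; Caspase-Glo 3/7, 1 h RT; lumi read. Norm: DMSO = 0%, 10 uM staurosporine = 100%. Hill-fit AC50 from qHTS conc-response.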

[11] = Cellular Toxicity (caspase-3) Mesangial (AID 660);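 further: cells exposed to compound for 16 h before the caspase read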
Outline: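 AC50 values come from Hill-equation fits of caspase 3/7 activation, measured as Caspase-Glo luminescence in human glomerular mesangial cells exposed to compound for 16 h at 37 °C; 100% set by 100 uM tamoxifen.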

[12] = Cellular Toxicity (caspase-3) Hek293 (AID 664);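 further: cells exposed to compound for 16 h at 37 °C before readout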
Outline: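 Apoptosis readout: Caspase-Glo 3/7 signal in human HEK293 cells following 16-hour compound incubation. Responses scaled between DMSO baseline and 100 uM tamoxifen.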

[13] = Cellular Toxicity (caspase-3) N2a (AID 665);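 further: compound exposure lasted 16 h at 37 °C before readout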
Outline: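 Concentration-response qHTS: compound-induced caspase-3/7 luminescence in N2a cells (16 h, 37 °C), relative to DMSO and 10 uM staurosporine controls; AC50 obtained using the standard Hill equation.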

[14] = qHTS Assay for Identification of Small Molecule Inducers of Hypoxia Response (AID 2120; active means well fitted curve in the direction sought with a large enough effect in the signal ratio, with a control signal flat, not every such curve was filed as active; the % refers to the signal ratio; further: 0% is about no effect)
Outline: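 HRE-bla ME-180, 2500 cells/well, 0.5% dialyzed FBS medium; cpd titration, 17 h 37 degrees C; CCF4 2.5 h RT; Ex 405, Em 460/530 ratio -> %Activity, AC50.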

[15] = qHTS assay for small molecule antagonists of retinoid X receptor alpha signaling (AID 588546; active means well fitted inhibition curve with a large enough effect in the signal ratio, with a control signal flat, not every such curve was filed as active; the % refers to the signal ratio;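 further: cells stimulated with 9-cis-retinoic acid as agonist; on the % scale 0 is the no-effect control and ±100 the full control effect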); settings: HEK293T RXRa-UAS-bla, beta-lactamase ratio, antagonist mode; measured here: W530 green channel, cytotoxicity proxy
Outline: (§1)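 Beta-lactamase reporter inhibition, read as CCF4 fluorescence ratio (ex 405, em 460/530 nm) after 2 h at RT. HEK293T UAS-bla cells, 2500/well, were stimulated with 9-cis-RA at 500 or 100 nM final alongside test compound for 18 h at 37 C.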

[16] = biological target: Retinoic acid receptor RXR-alpha (Homo sapiens) (UniProt P19793); experiment: as above; settings: HEK293T RXRa-UAS-bla, beta-lactamase ratio, antagonist mode
Retinoic acid receptor RXR-alpha (Homo sapiens), sequence (P19793 whole entry, looked up): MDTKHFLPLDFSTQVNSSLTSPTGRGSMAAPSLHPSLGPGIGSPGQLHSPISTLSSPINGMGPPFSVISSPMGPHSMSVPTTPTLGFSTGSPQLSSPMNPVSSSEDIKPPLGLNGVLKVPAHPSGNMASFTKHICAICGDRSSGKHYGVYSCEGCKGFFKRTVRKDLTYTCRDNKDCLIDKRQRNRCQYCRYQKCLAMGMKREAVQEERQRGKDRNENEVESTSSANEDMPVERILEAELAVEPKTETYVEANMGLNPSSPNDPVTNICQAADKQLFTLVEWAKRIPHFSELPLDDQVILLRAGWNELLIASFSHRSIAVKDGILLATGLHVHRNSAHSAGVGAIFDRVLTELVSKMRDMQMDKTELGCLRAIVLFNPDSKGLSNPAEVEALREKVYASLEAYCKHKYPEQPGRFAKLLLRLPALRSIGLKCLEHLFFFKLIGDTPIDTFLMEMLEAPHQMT
Outline: as §1

[17] = qHTS assay for environmental chemicals that activate the Aryl hydrocarbon Receptor (AhR) signaling pathway (AID 651777); settings: 1A2-DRE human hepatoma cells, luciferase, 24 h; activation: stronger effect = higher value; further: % of control where 0% means no effect; nearly all actives have a fitted effect of over 15% in size
Outline: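 1A2-DRE human hepatoma reporter line; 1,200 cells/well; cmpd or DMSO 24 h, 37 C/5% CO2; One-Glo 30 min RT; luciferase lum.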

[18] = biological target: Peroxisome proliferator-activated receptor alpha (Homo sapiens) (UniProt Q07869); experiment: qHTS assay for small molecule agonists of the peroxisome proliferator-activated receptor alpha (PPARalpha) signaling pathway (AID 651778); settings: PathHunter PPARalpha complementation, chemiluminescence, 6 h; max response: stronger effect = higher value; further: % of control where 0% means no effect
Peroxisome proliferator-activated receptor alpha (Homo sapiens), sequence (Q07869 whole entry, looked up, the tested form may be a part): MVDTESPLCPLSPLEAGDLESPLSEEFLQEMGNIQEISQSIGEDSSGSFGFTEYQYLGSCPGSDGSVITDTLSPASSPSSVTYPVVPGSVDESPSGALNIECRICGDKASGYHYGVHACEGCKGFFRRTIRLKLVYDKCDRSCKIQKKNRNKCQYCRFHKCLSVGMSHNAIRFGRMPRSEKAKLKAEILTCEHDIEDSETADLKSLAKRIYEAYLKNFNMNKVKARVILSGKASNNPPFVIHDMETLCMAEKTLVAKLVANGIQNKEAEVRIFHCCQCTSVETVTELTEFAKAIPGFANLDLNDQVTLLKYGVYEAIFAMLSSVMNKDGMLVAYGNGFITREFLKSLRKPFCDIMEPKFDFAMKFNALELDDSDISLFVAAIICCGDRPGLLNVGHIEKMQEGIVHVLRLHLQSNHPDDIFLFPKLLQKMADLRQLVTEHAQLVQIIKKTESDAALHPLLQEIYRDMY
Outline: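 Enzyme-fragment complementation assay in which ligand-bound PPARalpha translocates and forms an active enzyme that generates chemiluminescence. Cells were plated overnight, exposed to compound for 6 hr at 37 C, and then given detection reagent for 60 min at room temperature.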

[19] = qHTS assay for cell viability of HEK293 cells (AID 743288); settings: ATP luminescence (CellTiter-Glo), 18 h; max response: stronger effect = lower value; further: on the % scale 0 is the no-effect control and ±100 the full control effect; nearly all actives have a fitted effect of over 50% in size
Outline: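 Steps: plate 2,000 parental HEK293 cells per well; incubate ≥5 h, 37 C; add compounds in DMSO; incubate 18 h, 37 C; add CellTiter-Glo; wait 30 min at room temperature; read luminescence.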

[20] = qHTS assay for cell viability of the p53RE-bla HCT-116 cell line (AID 743292); further: on the % scale 0 is the no-effect control and ±100 the full control effect; nearly all actives have a fitted effect of over 55% in size
Outline: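 HCT-116 p53RE-bla cells seeded 4,000/well; 5 h at 37 C; compound (DMSO) added; 16 h at 37 C; CellTiter-Glo added, 30 min RT; luminescence read.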

CC1CCCC(C)N1C(=S)Nc1cccc(C(F)(F)F)c1 (stereo unspecified)
active: Potency [1] 11.2 µM

CO/N=C(/C(=O)N[C@@H]1C(=O)N2C(C(=O)O)=CCS[C@H]12)c1csc(N)n1
active: Potency [2] 10.1 µM

CN(C)CCCOc1ccc(-c2ccc3ncc4c(c3c2)n(C2CCOCC2)c(=O)n4C)cn1
inactive: Potency [2] | Potency [1]

O[C@@H]([C@H](O)[C@@H](O)CBr)[C@@H](O)CBr
-10.6%: max response [15]
inactive: activity change, negative = cytotoxicity [3] 11.7% | Potency [4] | activity change, negative = cytotoxicity [5] 2.79% | activity change, negative = cytotoxicity [6] 7.81% | outcome [7] | outcome [8] | outcome [9] | outcome [10] | outcome [11] | outcome [12] | outcome [13] | outcome [14] | max response [16] 12.2% | activation [17] 0.0467% | max response [18] -0.722% | max response [19] -10.9% | Potency [20] | Potency [2] | Potency [1]

COc1cc(/C=C/C(=O)N2CCC=CC2=O)cc(OC)c1OC
inactive: Potency [2]

CC(C)CC(NC(=O)CNC(=O)C(Cc1ccc(O)cc1)NC(=O)C(CO)NC(=O)C(Cc1c[nH]c2ccccc12)NC(=O)C(Cc1cnc[nH]1)NC(=O)C1CCC(=O)N1)C(=O)NC(CCCN=C(N)N)C(=O)N1CCCC1C(=O)NCC(N)=O (stereo unspecified)
inactive: Potency [2] | Potency [1]

Cc1cc(CC(C)CC(C)(C)C)n(O)c(=O)c1 (stereo unspecified)
inactive: Potency [2]

CCCCC(F)(F)C1(O)CCC2C(CC(=O)C2CCCCCCC(=O)O)O1 (stereo unspecified)
inactive: Potency [1]

Cc1cc2nc3c(=O)[nH]c(=O)nc-3n(C[C@H](O)[C@H](O)[C@H](O)COP(=O)(O)OP(=O)(O)OC[C@H]3O[C@@H](n4cnc5c(N)ncnc54)[C@H](O)[C@H]3O)c2cc1C
inactive: Potency [1]

O=C(/C=C/c1ccc(Cl)cc1)N1CCC2(CC1)CN(Cc1ccc(Cl)c(Cl)c1)C(=O)O2
inactive: Potency [2] | Potency [1]

CC1(C)S[C@@H]2[C@H](NC(=O)COc3ccccc3)C(=O)N2[C@H]1C(=O)O
inactive: max response [16] 2.91% | activation [17] -1.58% | max response [18] -2.73% | max response [19] -6.9% | Potency [20] | Potency [2]
-19.5%: max response [15]

NCCCC(N)C(=O)O (stereo unspecified)
inactive: Potency [2]

CC(C)(CO)C(O)C(=O)NCCCC(=O)O (stereo unspecified)
inactive: Potency [2]

O=C(O)c1ccccc1C(c1ccc(O)cc1)c1ccc(O)cc1
inactive: activity change, negative = cytotoxicity [3] 6.19% | Potency [4] | activity change, negative = cytotoxicity [5] 1.41% | activity change, negative = cytotoxicity [6] 8.62% | outcome [7] | outcome [8] | outcome [9] | outcome [10] | outcome [11] | outcome [12] | outcome [13] | outcome [14] | max response [16] 6.9% and 9.98% | activation [17] 2.69% and 0.36% | max response [18] 0.608% and -3.85% | max response [19] -11.1% and 2.2% | Potency [20] | Potency [2] | Potency [1]
-15.7% and -6.86%: max response [15]
